# Data from paper PMC7862700, “An all-to-all approach to the identification of sequence-specific readers for epigenetic DNA modifications on cytosine”.
# Tests used:
# Test in all cases: DAPPL (digital affinity profiling via proximity ligation, sequencing); 10 mM Tris-HCl pH 7.5, 50 mM NaCl, 1 mM DTT, 4% glycerol, room temperature, 30 min; GST-TFs on glutathione beads, 16-mer random dsDNA library, 0.1% formaldehyde crosslink after washing; high values mean tight binding
# FEV = target: T1, FEV (Homo sapiens, UniProt Q99581 1-238); conditions: protein: recombinant; tags: N-terminal GST; dsDNA, one strand shown
# T1 sequence: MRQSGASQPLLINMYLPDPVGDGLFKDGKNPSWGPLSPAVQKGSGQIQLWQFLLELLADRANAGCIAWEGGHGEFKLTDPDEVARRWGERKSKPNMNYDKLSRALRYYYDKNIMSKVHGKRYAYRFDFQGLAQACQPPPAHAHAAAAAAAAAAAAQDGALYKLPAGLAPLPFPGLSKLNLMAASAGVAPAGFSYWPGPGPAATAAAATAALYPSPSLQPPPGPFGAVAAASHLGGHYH
# Procedure, shortened: (§1)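 Binding signal is each hexamer's read frequency for a factor divided by its frequency in the tag-only sample. The factors were GST-fused human transcription factors from yeast, captured on glutathione beads, DNA-barcoded and pooled with that sample. Pools were incubated with 200 nmole of a random double-stranded 16-mer DNA library in Tris/NaCl/DTT/glycerol buffer at room temperature for 30 min, then washed, crosslinked with 0.1% formaldehyde, proximity-ligated with BsaI/T4 ligase (1 h, 37 °C), PCR-amplified and sequenced on an Illumina NextSeq500.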
# ETV5 = ETV5 (Homo sapiens, UniProt P41161 1-510); conditions: protein: recombinant; tags: N-terminal GST; dsDNA, one strand shown
# Procedure, shortened: as §1
# HSF1 = HSF1 (Homo sapiens, UniProt Q00613 1-529); conditions: protein: recombinant; tags: N-terminal GST; chain copies: 3; dsDNA, one strand shown
# Procedure, shortened: as §1
# SPIC = target: T2, SPIC (Homo sapiens, UniProt Q8N5J4 1-248); conditions: protein: recombinant; tags: N-terminal GST; dsDNA, one strand shown
# T2 sequence: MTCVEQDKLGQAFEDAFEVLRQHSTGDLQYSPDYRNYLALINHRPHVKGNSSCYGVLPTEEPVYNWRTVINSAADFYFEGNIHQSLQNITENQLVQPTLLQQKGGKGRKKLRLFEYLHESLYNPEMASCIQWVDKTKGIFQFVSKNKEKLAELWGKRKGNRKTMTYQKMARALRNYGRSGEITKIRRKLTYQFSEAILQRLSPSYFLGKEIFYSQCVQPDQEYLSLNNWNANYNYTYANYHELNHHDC
# Procedure, shortened: as §1
# ELF4 = ELF4 (Homo sapiens, UniProt Q99607 1-663); conditions: protein: recombinant; tags: N-terminal GST; dsDNA, one strand shown
# Procedure, shortened: as §1
# ELK4 = target: T3, ELK4 (Homo sapiens, UniProt P28324-2 1-405); conditions: protein: recombinant; tags: N-terminal GST; dsDNA, one strand shown
# T3 sequence: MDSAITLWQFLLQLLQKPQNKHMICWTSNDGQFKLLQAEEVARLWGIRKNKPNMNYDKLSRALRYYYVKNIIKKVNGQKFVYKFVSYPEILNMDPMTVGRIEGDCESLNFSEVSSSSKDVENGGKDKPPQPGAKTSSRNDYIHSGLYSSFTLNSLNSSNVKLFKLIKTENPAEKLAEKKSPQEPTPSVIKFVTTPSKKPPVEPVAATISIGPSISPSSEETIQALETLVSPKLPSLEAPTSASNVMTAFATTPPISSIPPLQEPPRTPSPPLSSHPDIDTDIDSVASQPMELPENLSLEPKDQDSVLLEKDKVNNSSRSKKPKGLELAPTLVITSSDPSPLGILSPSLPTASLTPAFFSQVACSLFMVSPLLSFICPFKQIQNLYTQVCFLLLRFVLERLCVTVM
# Procedure, shortened: as §1
# ETV2 = target: T4, ETV2 (Homo sapiens, UniProt O00321 1-342); conditions: protein: recombinant; tags: N-terminal GST; dsDNA, one strand shown
# T4 sequence: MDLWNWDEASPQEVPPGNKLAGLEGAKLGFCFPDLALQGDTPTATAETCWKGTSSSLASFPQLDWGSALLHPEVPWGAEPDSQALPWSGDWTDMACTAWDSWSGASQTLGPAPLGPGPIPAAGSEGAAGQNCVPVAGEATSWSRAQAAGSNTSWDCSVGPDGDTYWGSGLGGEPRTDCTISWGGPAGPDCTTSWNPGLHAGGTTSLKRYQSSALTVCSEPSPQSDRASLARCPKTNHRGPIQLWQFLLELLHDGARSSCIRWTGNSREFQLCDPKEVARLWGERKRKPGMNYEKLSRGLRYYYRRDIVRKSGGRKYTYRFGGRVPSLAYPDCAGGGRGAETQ
# Procedure, shortened: as §1
# ELF3 = target: T5, ELF3 (Homo sapiens, UniProt P78545 1-371); conditions: protein: recombinant; tags: N-terminal GST; dsDNA, one strand shown
# T5 sequence: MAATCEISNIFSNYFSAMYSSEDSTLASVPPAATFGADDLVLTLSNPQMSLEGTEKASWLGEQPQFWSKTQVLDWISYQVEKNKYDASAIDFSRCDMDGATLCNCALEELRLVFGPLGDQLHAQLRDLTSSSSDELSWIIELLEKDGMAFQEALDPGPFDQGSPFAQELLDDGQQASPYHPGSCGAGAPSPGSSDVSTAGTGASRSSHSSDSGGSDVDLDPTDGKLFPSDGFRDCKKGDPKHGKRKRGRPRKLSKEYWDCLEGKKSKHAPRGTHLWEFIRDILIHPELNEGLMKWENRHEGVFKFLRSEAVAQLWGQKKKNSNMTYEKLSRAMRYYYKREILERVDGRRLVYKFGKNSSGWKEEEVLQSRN
# Procedure, shortened: as §1
# CRX = CRX (Homo sapiens, UniProt O43186 1-299); conditions: protein: recombinant; tags: N-terminal GST; dsDNA, one strand shown
# Procedure, shortened: as §1
# ETV1 = ETV1 (Homo sapiens, UniProt P50549 1-477); conditions: protein: recombinant; tags: N-terminal GST; dsDNA, one strand shown
# Procedure, shortened: as §1
# ERF = target: T6, ERF (Homo sapiens, UniProt P50548 1-548); conditions: protein: recombinant; tags: N-terminal GST; dsDNA, one strand shown
# T6 sequence: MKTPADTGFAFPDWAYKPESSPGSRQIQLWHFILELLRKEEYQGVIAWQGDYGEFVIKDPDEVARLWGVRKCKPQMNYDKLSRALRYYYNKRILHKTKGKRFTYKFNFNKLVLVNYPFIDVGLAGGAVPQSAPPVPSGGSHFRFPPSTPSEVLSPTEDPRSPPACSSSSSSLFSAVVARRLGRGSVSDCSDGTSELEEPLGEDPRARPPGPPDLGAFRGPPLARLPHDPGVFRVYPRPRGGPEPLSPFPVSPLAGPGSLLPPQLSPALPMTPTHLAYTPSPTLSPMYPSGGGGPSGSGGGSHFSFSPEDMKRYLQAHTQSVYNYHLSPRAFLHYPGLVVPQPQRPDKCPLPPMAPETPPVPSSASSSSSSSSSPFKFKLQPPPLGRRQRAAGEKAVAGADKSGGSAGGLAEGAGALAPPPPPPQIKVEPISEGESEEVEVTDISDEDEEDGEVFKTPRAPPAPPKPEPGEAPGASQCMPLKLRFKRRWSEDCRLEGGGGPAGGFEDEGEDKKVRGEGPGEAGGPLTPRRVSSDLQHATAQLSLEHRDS
# Procedure, shortened: as §1
# ETV3L = target: T7, ETV3L (Homo sapiens, UniProt Q6ZN32 1-361); conditions: protein: recombinant; tags: N-terminal GST; dsDNA, one strand shown
# T7 sequence: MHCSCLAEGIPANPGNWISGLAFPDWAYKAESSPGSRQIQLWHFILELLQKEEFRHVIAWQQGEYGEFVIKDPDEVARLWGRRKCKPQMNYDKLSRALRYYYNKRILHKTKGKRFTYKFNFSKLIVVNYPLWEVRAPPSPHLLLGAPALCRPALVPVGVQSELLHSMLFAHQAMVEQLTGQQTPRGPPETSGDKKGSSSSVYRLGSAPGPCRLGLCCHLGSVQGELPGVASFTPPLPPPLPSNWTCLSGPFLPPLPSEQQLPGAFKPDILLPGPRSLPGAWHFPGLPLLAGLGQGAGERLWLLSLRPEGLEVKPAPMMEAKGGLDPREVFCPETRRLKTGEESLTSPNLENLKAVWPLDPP
# Procedure, shortened: as §1
# ETS2 = target: T8, ETS2 (Homo sapiens, UniProt P15036 1-469); conditions: protein: recombinant; tags: N-terminal GST; dsDNA, one strand shown
# T8 sequence: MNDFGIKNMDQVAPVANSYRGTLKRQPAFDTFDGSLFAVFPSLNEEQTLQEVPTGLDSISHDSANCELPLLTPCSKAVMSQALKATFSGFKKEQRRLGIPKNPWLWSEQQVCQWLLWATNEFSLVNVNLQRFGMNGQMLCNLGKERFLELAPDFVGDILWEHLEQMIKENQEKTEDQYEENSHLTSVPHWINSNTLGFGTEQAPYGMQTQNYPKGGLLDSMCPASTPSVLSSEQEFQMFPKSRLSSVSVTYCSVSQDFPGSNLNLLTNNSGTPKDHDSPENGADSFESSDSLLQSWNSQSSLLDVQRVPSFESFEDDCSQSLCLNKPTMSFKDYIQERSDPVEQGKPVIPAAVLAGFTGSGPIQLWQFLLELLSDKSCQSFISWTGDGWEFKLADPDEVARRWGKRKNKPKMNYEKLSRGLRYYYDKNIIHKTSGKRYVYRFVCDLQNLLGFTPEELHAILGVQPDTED
# Procedure, shortened: as §1
# SPDEF = target: T9, SPDEF (Homo sapiens, UniProt O95238 1-335); conditions: protein: recombinant; tags: N-terminal GST; dsDNA, one strand shown
# T9 sequence: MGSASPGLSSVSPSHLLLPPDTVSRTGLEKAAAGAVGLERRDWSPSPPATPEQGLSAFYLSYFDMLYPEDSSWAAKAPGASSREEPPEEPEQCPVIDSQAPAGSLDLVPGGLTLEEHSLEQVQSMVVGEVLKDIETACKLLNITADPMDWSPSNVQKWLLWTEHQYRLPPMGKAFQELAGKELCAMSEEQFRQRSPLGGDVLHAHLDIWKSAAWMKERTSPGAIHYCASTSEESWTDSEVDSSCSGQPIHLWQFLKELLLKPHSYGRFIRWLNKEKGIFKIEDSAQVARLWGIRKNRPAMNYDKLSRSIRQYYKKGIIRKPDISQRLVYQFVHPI
# Procedure, shortened: as §1
# ETV7 = target: T10, ETV7 (Homo sapiens, UniProt Q9Y603 1-341); conditions: protein: recombinant; tags: N-terminal GST; dsDNA, one strand shown
# T10 sequence: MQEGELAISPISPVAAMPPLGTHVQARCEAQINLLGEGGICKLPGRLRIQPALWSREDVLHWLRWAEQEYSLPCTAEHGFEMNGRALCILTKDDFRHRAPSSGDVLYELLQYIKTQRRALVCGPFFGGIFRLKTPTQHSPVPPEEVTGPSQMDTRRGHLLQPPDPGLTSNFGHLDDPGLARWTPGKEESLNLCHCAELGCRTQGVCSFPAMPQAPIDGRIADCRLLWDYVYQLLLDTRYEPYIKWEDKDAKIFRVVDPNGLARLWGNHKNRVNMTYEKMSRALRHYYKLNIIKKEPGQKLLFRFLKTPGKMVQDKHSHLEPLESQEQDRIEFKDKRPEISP
# Procedure, shortened: as §1
# ELF5 = target: T11, ELF5 (Homo sapiens, UniProt Q9UKW6-2 1-255); conditions: protein: recombinant; tags: N-terminal GST; dsDNA, one strand shown
# T11 sequence: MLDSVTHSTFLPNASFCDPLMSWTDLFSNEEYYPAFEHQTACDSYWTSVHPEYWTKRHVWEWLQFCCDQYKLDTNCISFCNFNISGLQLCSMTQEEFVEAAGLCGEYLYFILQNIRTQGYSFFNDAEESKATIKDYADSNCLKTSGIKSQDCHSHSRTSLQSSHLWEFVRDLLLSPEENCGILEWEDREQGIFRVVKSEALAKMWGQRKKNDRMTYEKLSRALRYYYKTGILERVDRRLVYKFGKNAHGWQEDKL
# Procedure, shortened: as §1
# ETV3 = target: T12, ETV3 (Homo sapiens, UniProt P41162-2 1-143); conditions: protein: recombinant; tags: N-terminal GST; dsDNA, one strand shown
# T12 sequence: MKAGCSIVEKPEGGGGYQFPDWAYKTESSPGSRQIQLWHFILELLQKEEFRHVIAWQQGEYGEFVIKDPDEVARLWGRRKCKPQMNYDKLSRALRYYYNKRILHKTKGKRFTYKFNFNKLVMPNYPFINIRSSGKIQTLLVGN
# Procedure, shortened: as §1
# ETV6 = ETV6 (Homo sapiens, UniProt P41212 1-452); conditions: protein: recombinant; tags: N-terminal GST; dsDNA, one strand shown
# Procedure, shortened: as §1
# Sequence of ETV1 (P50549 whole entry): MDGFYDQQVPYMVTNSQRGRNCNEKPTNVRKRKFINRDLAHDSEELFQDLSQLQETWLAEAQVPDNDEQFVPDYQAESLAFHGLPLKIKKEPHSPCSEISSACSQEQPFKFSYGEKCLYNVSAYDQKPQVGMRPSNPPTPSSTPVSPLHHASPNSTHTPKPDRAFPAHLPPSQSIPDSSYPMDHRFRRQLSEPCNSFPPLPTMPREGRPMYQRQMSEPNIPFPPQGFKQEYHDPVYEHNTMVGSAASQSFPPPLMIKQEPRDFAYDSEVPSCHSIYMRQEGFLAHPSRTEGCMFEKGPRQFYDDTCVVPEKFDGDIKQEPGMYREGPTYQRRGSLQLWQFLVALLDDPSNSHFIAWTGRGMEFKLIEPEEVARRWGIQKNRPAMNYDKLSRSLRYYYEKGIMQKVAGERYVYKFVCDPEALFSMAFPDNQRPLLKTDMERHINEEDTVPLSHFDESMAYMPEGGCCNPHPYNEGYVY
# Sequence of ETV6 (P41212 whole entry): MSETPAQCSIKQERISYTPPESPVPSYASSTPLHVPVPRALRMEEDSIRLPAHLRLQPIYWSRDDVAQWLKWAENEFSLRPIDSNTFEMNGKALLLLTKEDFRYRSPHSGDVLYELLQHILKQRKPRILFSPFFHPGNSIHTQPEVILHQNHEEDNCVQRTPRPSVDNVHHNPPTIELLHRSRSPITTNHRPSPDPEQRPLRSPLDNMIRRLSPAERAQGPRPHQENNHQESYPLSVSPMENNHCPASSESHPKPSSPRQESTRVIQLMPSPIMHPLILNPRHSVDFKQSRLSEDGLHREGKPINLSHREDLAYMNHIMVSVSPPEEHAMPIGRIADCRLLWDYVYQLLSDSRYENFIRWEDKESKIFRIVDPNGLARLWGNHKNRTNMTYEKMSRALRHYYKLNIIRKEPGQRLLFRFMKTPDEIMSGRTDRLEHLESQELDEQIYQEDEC
# Sequence of ELF4 (Q99607 whole entry): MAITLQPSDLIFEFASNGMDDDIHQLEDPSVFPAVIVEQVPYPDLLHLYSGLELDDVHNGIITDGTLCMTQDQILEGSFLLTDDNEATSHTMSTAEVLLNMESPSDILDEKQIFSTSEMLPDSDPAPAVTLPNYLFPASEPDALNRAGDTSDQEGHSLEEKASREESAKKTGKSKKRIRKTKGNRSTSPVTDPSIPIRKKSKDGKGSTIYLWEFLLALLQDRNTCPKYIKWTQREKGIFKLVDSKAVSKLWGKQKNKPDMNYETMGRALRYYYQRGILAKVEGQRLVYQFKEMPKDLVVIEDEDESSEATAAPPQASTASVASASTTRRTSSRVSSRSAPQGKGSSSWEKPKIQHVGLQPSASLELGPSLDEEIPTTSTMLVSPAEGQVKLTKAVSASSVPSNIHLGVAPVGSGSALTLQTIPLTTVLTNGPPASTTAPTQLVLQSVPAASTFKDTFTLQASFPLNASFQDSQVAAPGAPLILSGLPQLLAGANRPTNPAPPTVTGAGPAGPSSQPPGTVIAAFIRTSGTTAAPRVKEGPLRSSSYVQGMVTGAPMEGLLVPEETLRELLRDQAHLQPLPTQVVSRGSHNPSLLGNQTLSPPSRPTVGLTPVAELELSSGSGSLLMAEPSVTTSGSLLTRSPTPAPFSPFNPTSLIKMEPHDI
# Sequence of HSF1 (Q00613 whole entry): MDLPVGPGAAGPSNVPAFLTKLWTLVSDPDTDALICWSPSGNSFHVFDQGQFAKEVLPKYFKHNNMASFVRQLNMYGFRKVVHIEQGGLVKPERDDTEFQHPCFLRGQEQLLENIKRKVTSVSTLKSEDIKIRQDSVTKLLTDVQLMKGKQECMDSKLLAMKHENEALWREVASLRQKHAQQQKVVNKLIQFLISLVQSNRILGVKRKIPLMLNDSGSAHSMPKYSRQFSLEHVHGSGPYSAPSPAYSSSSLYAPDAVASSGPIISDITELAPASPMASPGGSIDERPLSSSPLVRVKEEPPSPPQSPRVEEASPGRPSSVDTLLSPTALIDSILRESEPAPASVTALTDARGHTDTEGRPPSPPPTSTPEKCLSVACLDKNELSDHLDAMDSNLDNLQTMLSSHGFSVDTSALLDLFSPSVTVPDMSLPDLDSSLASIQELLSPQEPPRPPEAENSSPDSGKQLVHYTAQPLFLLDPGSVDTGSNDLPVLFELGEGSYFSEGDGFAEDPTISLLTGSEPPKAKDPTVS
# Sequence of ETV5 (P41161 whole entry): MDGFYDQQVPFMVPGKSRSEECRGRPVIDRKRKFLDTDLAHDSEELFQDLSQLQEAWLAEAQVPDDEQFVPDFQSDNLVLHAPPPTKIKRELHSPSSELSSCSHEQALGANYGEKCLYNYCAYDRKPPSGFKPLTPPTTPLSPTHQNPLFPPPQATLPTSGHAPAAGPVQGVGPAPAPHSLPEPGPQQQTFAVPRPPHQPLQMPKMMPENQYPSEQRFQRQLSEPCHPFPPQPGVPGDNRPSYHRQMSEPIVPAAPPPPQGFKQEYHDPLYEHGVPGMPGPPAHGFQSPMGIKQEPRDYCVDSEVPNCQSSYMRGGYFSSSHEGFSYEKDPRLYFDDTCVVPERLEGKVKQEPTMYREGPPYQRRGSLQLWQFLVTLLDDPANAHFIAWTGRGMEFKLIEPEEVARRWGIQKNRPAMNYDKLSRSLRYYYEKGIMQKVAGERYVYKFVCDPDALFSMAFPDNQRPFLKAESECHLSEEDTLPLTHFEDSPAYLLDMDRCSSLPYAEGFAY
# Sequence of CRX (O43186 whole entry): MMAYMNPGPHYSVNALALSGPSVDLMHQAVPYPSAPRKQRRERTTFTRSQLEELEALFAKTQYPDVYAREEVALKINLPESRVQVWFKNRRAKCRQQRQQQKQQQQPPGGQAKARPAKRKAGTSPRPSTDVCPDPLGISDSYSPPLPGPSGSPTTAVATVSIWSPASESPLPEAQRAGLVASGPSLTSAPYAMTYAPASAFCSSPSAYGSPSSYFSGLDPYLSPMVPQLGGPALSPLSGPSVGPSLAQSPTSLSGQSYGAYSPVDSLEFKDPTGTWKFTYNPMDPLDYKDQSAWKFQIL
sequence,measurement,setting,value
TCTTAG,binding signal,FEV,"1.16 fold enrichment (6-mer frequency, TF over GST control)"
same,binding signal,ETV5,"1.21 fold enrichment (6-mer frequency, TF over GST control)"
same,binding signal,HSF1,"1.5 fold enrichment (6-mer frequency, TF over GST control)"
same,binding signal,SPIC,"1.36 fold enrichment (6-mer frequency, TF over GST control)"
same,binding signal,ELF4,"1.3 fold enrichment (6-mer frequency, TF over GST control)"
same,binding signal,ELK4,"1.21 fold enrichment (6-mer frequency, TF over GST control)"
same,binding signal,ETV2,"1.26 fold enrichment (6-mer frequency, TF over GST control)"
same,binding signal,ELF3,"1.29 fold enrichment (6-mer frequency, TF over GST control)"
same,binding signal,CRX,"1.86 fold enrichment (6-mer frequency, TF over GST control)"
same,binding signal,ETV1,"1.25 fold enrichment (6-mer frequency, TF over GST control)"
same,binding signal,ERF,"1.21 fold enrichment (6-mer frequency, TF over GST control)"
same,binding signal,ETV3L,"1.35 fold enrichment (6-mer frequency, TF over GST control)"
same,binding signal,ETS2,"1.13 fold enrichment (6-mer frequency, TF over GST control)"
same,binding signal,SPDEF,"1.24 fold enrichment (6-mer frequency, TF over GST control)"
same,binding signal,ETV7,"1.18 fold enrichment (6-mer frequency, TF over GST control)"
same,binding signal,ELF5,"1.21 fold enrichment (6-mer frequency, TF over GST control)"
same,binding signal,ETV3,"1.2 fold enrichment (6-mer frequency, TF over GST control)"
same,binding signal,ETV6,"1.19 fold enrichment (6-mer frequency, TF over GST control)"
